A selection: hits, their analogues and other compounds. The true share with any hit is near 1.9%.
Vif inh = HIV Vif inhibition; HEK293T cells, Vif self-association by quenched fluorescence, imaging, 24 h; inhibition, % at 7.49 µM; 0.35% of 340,000 active; AID 602346; in the data active means inhibition above about 50%, passing the limit was not always enough; inconclusive means no clear call, values can overlap the other calls; inactive means below about 31%
ATG4B inh = blocks human ATG4B protease cleavage of LC3 substrate; Q9Y4P1; ATG4B cleavage of LC3-PLA2, NBD-HPC fluorescence, 1 h; inhibition, % at 8.33 µM; 0.51% of 340,000 active; in the data active means inhibition above about 40%
Pemphigus Ab inh = blocks pemphigus antibody binding to human desmoglein-3. P32926. DSG3-coupled beads, scFv-anti-DSG3-GFP binding, flow cytometry; active compounds read low. binding (percent of control), % at 10 µM. 0.48% of 310,000 active;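 active means binding more than 3 SD below its plate's average and above zero; inconclusive means below that plate limit but binding exactly zero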;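 further: hits lower antibody fragment binding to DSG3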
N-glyco inh = N-linked glycosylation inhibition; D54 ERlucT glycosylation luciferase reporter, 24 h; percent of 100 nM tunicamycin response; reporter increase, % at 12.5 µM; 0.23% of 360,000 active; AID 588692;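 active means mean luciferase reporter signal, scaled so untreated is 0 and the glycosylation-blocking control 100, at or above a set limit in every replicate; inconclusive means mean reaches the limit but not every replicate does; inactive means mean below the limit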;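 further: luciferase carries N-glycosylation sites so blocking glycosylation raises the light; 0% = median of neutral control wells and 100% = median of 100 nM tunicamycin wells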
NSD2 inh = blocks human histone methyltransferase NSD2 | inhibition, % at 12.5 µM | 0.54% of 310,000 active | NSD2 peptide methylation, AlphaScreen, 120 min | O96028; in the data active means inhibition above about 50%
Target sequence (O96028 whole entry, looked up): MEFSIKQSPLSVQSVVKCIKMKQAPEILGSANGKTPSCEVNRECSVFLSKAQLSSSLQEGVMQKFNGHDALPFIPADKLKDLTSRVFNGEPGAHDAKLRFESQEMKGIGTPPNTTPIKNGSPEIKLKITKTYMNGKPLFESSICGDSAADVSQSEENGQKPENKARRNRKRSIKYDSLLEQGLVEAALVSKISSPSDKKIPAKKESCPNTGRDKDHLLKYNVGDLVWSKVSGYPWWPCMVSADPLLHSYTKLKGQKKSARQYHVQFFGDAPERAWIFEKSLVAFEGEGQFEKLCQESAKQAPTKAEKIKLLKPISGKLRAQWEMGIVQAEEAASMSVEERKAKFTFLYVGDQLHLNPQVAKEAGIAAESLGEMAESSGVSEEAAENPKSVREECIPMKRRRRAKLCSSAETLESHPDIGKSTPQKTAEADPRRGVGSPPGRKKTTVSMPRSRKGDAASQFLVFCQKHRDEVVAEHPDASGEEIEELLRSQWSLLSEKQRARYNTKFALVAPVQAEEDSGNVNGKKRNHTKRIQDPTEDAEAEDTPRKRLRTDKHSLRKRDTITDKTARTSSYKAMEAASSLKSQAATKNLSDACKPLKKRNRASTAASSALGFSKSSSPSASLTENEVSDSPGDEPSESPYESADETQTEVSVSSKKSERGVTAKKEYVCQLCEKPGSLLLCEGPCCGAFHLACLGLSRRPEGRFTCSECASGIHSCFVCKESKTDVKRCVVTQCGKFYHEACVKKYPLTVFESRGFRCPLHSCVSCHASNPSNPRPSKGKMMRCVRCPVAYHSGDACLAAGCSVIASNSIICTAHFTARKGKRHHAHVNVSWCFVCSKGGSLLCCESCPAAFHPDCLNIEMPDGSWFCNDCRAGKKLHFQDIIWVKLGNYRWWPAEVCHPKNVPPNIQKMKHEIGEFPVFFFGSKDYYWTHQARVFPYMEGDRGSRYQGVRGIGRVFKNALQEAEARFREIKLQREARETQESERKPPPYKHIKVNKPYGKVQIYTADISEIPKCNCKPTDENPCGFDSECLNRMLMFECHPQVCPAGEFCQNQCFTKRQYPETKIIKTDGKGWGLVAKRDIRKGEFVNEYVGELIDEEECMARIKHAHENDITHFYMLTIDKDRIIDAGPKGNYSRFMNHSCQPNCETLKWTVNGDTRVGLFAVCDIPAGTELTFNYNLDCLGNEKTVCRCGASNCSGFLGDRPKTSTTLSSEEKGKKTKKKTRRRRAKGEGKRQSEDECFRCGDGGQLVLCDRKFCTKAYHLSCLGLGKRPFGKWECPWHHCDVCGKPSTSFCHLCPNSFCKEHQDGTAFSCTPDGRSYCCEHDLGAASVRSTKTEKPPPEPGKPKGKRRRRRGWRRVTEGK
CaV13 FRET inh = Primary screen for inhibitors of IQ motif and Ca2+-dependent inactivation inhibitor domain binding in CACNA1D, Förster resonance energy transfer in living cells, …; HEK cells, CFP/YFP FRET ICDI-IQ, plate reader, 10 min; percent FRET-ratio fall versus neutral wells; inhibition, % at 12.3 µM; 0.098% of 340,000 active; AID 743397;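 active means mean replicate inhibition of at least 30% and at least 1% of replicates passing that level; inconclusive means only one of the two criteria is met; inactive means neither criterion is met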;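 further: 0% = median of the neutral control wells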
* hit, by the source's call; ? = inconclusive; / = no result shown; + = active, no number.

SMILES | Vif inh | ATG4B inh | Pemphigus Ab inh | N-glyco inh | NSD2 inh | CaV13 FRET inh
N#Cc1cccc(C(=O)Nc2ccc(S(=O)(=O)Nc3nccs3)cc2)c1 | 65.9* | -1.0 | / | 2.4 | 10.5 | -2.8
CN(C)S(=O)(=O)c1cccc(C(=O)NC2CCSc3ccccc32)c1 (stereo not drawn) | 98.7* | -2.2 | 90.1 | -0.5 | -0.9 | -2.2
N=c1sccn1CC(=O)Nc1cc(Cl)ccc1[N+](=O)[O-] | 5.4 | -3.7 | 98.5 | -0.1 | -3.2 | 4.5
CCCCCc1ccc(-c2cn(CN3C(=O)c4ccccc4C3=O)nn2)cc1 | 65.4* | 6.8 | 97.9 | 4.2 | / | -4.8
O=C(O)C(CO)N=Cc1c(O)c2ccccc2oc1=O (stereo not drawn) | 0.0 | -2.9 | 105.1 | 0.2 | 30.3 | -4.9
Cc1cc2c(c(=O)n1CCCn1ccnc1)C(c1ccco1)C(C#N)=C(N)O2 (stereo not drawn) | -0.9 | 3.3 | 102.0 | 1.2 | -3.4 | /
OC12CC3C[C@H](C1)C(N1CCOCC1)[C@@H](C3)C2 (stereo partly drawn) | 1.5 | 4.4 | 111.6 | 2.3 | 0.5 | -4.5
CCOc1ccc(N2C(=O)CC(N3CCc4ccccc43)C2=O)cc1 (stereo not drawn) | 80.7* | -8.6 | / | 0.7 | 1.2 | -5.2
O=S(=O)(Cc1ccccc1)N1CCCC(c2nc(-c3ccc(F)cc3)no2)C1 (stereo not drawn) | 2.1 | 8.9 | 98.3 | -0.1 | -2.0 | -8.2
O=C(CCCCCCN1C(=O)c2ccccc2C1=O)NC1CCCCC1 | -3.4 | -10.7 | -5.7* | -0.4 | 0.6 | -4.3
CCOC(=O)c1c(C)oc2c1c(C=NCC1CCCO1)c(O)c1ccccc12 (stereo not drawn) | 23.7 | 6.4 | ? | 2.9 | 99.4* | /
O=C(O)CC1S/C(=N/N=C/c2ccc(-c3ccc(Cl)c([N+](=O)[O-])c3)o2)NC1=O (stereo not drawn) | 4.6 | 6.4 | 108.0 | 0.0 | 3.3 | -4.2
COc1ccc(CNC2CCCCC2C)c(OC)c1 (stereo not drawn) | -0.1 | 4.2 | 104.5 | 0.3 | 0.9 | 13.5
COc1ccc2nc(SCC(=O)N3CCNC3=O)[nH]c2c1 | 6.0 | 5.4 | 99.1 | -1.8 | -0.2 | -5.7
NS(=O)(=O)c1ccc(NC(=O)CCC(=O)N2CCOCC2)cc1 | 57.8* | 11.9 | 109.5 | 1.4 | 1.3 | -2.2
Cc1ccc(S(=O)(=O)/C(C#N)=C/c2c(N3CCCCC3)nc3ccccn3c2=O)cc1 | -2.0 | 8.7 | 109.0 | 1.3 | 1.4 | -4.7
Cc1cc(C)cc(NC(=O)/C=C/c2ccc([N+](=O)[O-])s2)c1 | 96.5* | 4.6 | 101.4 | 20.4 | -4.6 | -3.0
O=C(NC1CC1)c1cc2cc(Br)ccc2s1 | 21.1 | -6.3 | 96.0 | -1.8 | -0.5 | /
O=C(Nc1cnccn1)Nc1ccccc1Cl | 51.4* | -2.5 | 105.5 | 1.6 | 0.0 | -1.5
Cc1cc2cc(CNC(=S)NC3CCCCC3)ccc2[nH]1 | 1.4 | 5.6 | 105.6 | -0.9 | -0.2 | 1.4
O=[N+]([O-])c1ccc2c(c1)N([O-])C1(CCCCC1)[N+]2=O | / | -2.6 | 114.1 | / | 84.3* | -13.8
COc1ccc(N2C3=C(C(=O)CC(C)(C)C3)C(c3ccccc3OC)C3=C2CC(C)(C)CC3=O)cc1 | -6.6 | -4.2 | 111.3 | -3.8 | -6.9 | 24.2
S=C(Nc1ccccc1)N1CCn2c(nc3ccccc32)C1 | 58.3* | 2.9 | 85.6 | -1.9 | 2.5 | -4.6
COc1ccc(NC(=O)c2ccc3c(c2)S(=O)(=O)c2ccccc2C3=O)cc1 | 7.6 | -8.4 | 83.1* | 1.5 | / | 24.1
COc1cccc(C(=O)Nc2ccc3c(c2)C(=O)c2ccccc2C3=O)c1 | -3.1 | 0.3 | 98.5 | 34.0* | 6.2 | -4.5
Cc1cc(NC(=O)NC2(C(F)(F)F)Oc3ccc(Cl)cc3O2)no1 (stereo not drawn) | 104.9* | 0.5 | 103.8 | -10.4 | -6.5 | -7.9
CCOC(=O)N1CCN(C(=O)C2CCN(Cc3nc(-c4ccccc4C)oc3C)CC2)CC1 | 11.5 | 2.0 | 112.4 | 0.3 | / | -4.5
CSCCC(NS(=O)(=O)c1ccc(Cl)cc1)C(=O)O (stereo not drawn) | -0.4 | -6.0 | 108.1 | 0.1 | -3.2 | -13.0
COCCNC(=O)NC1(C(F)(F)F)Oc2ccc(Cl)cc2O1 (stereo not drawn) | 19.1 | 13.5 | 104.2 | -5.1 | -0.6 | -6.1
